Inconclusive results are not listed. Calls of active or inactive are those of the source. The calls were made as follows: active = hit-call score of the fitted dose curve at least 0.9, where 1 is the maximum; inconclusive = response in the unintended direction; inactive = score below 0.9.

Chain of human Vitamin D Receptor (VDR), VDR (gene 7421) (P11473 whole entry, looked up, the tested form may be a part): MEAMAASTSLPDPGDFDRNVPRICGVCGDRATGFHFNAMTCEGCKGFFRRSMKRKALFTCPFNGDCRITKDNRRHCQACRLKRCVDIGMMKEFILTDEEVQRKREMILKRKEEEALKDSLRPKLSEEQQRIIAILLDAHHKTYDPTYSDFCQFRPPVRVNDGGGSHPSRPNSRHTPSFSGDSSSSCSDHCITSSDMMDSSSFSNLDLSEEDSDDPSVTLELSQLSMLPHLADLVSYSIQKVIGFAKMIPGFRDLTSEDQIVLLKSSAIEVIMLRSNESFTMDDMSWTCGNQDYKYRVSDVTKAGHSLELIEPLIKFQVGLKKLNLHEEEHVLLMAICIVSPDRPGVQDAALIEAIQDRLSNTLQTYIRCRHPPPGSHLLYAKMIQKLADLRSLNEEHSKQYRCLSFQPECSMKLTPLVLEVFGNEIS

This test has as its target human Vitamin D Receptor (VDR), VDR (gene 7421) (UniProt P11473). The test can be described thus: ATG_VDR_TRANS: Attagene TRANS-FACTORIAL HepG2 Assay for human Vitamin D Receptor (VDR) (AID 2283022). An outline of the steps:
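Steps: transfect HepG2 with GAL4-UAS-driven reporter constructs; dose compounds 24 h; isolate RNA, reverse-transcribe, PCR-amplify with 6-FAM-labelled primer extension and HpaI digestion; quantify fragments by capillary electrophoresis relative to DMSO.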
As for `CCCCC(CC)COCCO` (stereo unspecified), the call was inactive.
Then `C=CCCCCCCCCC(=O)OCC`, with “inactive”; and `CC(=O)c1cccnc1`, with “inactive”.
As for `S=c1[nH][nH]c(=S)s1`, the entry is “inactive”.
For the molecule `CCCC1CCC(=O)CC1`, the molecule was called inactive.
As for `CN(C)c1ccc(C=O)cc1`, the entry is “inactive”; as for `O=Cc1ccccc1O`, “inactive”; as for `CCOC(=O)CC(C)C`, “inactive”.
Then `Nc1cc([N+](=O)[O-])ccc1C(=O)O`, with “inactive”; and `CC1=CC[C@@H](C(C)(C)O)CC1`, with “inactive”.
As for `CCC(C)(C)c1cc(O)c(C(C)(C)CC)cc1O`, the entry is “inactive”; as for `CC(CCO)CC(C)(C)C` (stereo unspecified), “inactive”.
Turning to `CC(=O)OC/C=C(C)/C=C/C=C(C)/C=C/C1=C(C)CCCC1(C)C`, the result was inactive.
Turning to `NC(=O)c1cnccn1`, the call was inactive.
As for `Cc1cccc(C)c1`, the entry is “inactive”; as for `CN(C)CCC=C1c2ccccc2CCc2ccccc21`, “inactive”.
Then `CC(C)COC(=O)c1ccccc1`, with “inactive”; and `CCCCC/C=C\C=C\C(=O)OCC`, with “inactive”.
Then `CC(=N[Si](C)(C)C)O[Si](C)(C)C`, with “inactive”; and `OCCCO`, with “inactive”; and `CC1=CC[C@@H]2C[C@H]1C2(C)C`, with “inactive”.
With `CCOC(=O)COC(=O)c1ccccc1C(=O)OCC`, the molecule was classed as inactive.
As for `CCCc1ccc(N)cc1`, the entry is “inactive”; as for `CC(=O)Oc1c(C)c(C)c2c(c1C)CC[C@@](C)(CCC[C@H](C)CCC[C@H](C)CCCC(C)C)O2`, “inactive”.
As for `CCCCCCCCCCCCCCCCCC(=O)OCCCCCCCCCCCCCC(C)C`, the entry is “inactive”; as for `OC[C@@H](O)[C@H](O)[C@@H](O)[C@@H](O)CO`, “inactive”.
Then `CCCCOCC(C)OCC(C)O` (stereo unspecified), with “inactive”; and `O=C1OCc2ccccc21`, with “inactive”.
With `Cc1ccccc1S`, the result was inactive.
Then `COc1ccc2[nH]cc(CCNC(C)=O)c2c1`, with “inactive”; and `CCNC(=S)NCC`, with “inactive”.
For `CC(=O)Nc1cc(S(=O)(=O)O)cc2cc(S(=O)(=O)O)c(N=Nc3ccccc3)c(O)c12`, the molecule was called inactive.
Turning to `CCCCCCOC(C)=O`, the result was inactive.
For `C=CC(C)CCCC(C)(C)O` (stereo unspecified), the molecule was called inactive.
Turning to `CCCCCCCCSCc1cc(C)c(O)c(CSCCCCCCCC)c1`, the molecule was called inactive.
Consider `O=S(=O)(O)CCCN1CCOCC1`, for which the molecule was called inactive.

(Values after PubChem BioAssay (EPA / NIEHS).)
